A short description of test [1]: qHTS assay to identify small molecule antagonists of the estrogen related receptor (ERR) signaling pathway from Tox21 library - cell viability counter screen (AID 1224834). Also: nearly all actives have a fitted effect of over 30% in size. The essentials: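 Viability readout (CellTiter-Fluor fluorescence, 30 min at 37 C) multiplexed with the ERR assay; cells treated 17.5 h at 37 C with compounds delivered in DMSO.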
Test [2] has as its target Luciferin 4-monooxygenase (Photinus pyralis) (UniProt P08659). In words: qHTS assay to identify small molecule inhibitors of firefly luciferase (AID 1224835). Also: nearly all actives have a fitted effect of over 25% in size. Also: potency is read from the fitted curve at half-maximal effect. The essentials: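 Biochemical qHTS: compounds run as interplate titrations against purified firefly enzyme, with D-luciferin and ATP each at its KM concentration. Light output recorded by CCD imaging.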
(Quantitative high-throughput screening tests each substance at several concentrations.)

Test [3] can be described thus: qHTS assay to identify small molecule agonists of the constitutive androstane receptor (CAR) signaling pathway - cell viability counter screen (AID 1224836). Also: series mostly up to about 92 µM; nearly all actives have a fitted effect of over 45% in size. The essentials:
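Using CellTiter-Fluor, viability of HepG2 cells harbouring hCAR and CYP2B6-2.2kb was measured following 23 h incubation with a 15-concentration compound series plus PK11195 (0.75 uM final).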

Test [4] can be described thus: qHTS assay to identify small molecule antagonists of the constitutive androstane receptor (CAR) signaling pathway - cell viability counter screen (AID 1224837). Also: series mostly up to about 92 µM; nearly all actives have a fitted effect of over 45% in size. In a few lines:
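Fluorescence from CellTiter-Fluor served as the viability signal. Human hepatoma HepG2 cells stably bearing hCAR and CYP2B6-2.2kb received compound plus CITCO (50 nM final) for 23 hr.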

The target in test [5] is Nuclear receptor subfamily 1 group I member 3 (Homo sapiens) (UniProt Q14994). Nature of the test: qHTS assay to identify small molecule antagonists of the constitutive androstane receptor (CAR) signaling pathway (AID 1224838).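 Also: HepG2 cells stably expressing hCAR with CYP2B6 luciferase reporter stimulated by CITCO; nearly all actives have a fitted effect of over 40% in size.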 The essentials:
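Quantitative HTS in double-stable HepG2-CYP2B6-hCAR cells. After 4 h plating, cells get compound (15 concentrations) and CITCO at 50 nM final, incubate 24 h at 37 C, then ONE-Glo luminescence is read.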

The target is the same in test [6]. Nature of the test: qHTS assay to identify small molecule agonists of the constitutive androstane receptor (CAR) signaling pathway (AID 1224839). Also: nearly all actives have a fitted effect of over 15% in size. Also: potency is read from the fitted curve at half-maximal effect. The essentials: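 Double-stable HepG2 cells (hCAR, CYP2B6-2.2kb) seeded 4 h before compound addition. Exposure 24 h with 0.75 uM PK11195 final. Luciferase detected by ONE-Glo.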
Test [7] in a line: qHTS assay to identify small molecule antagonists of the estrogen related receptor signaling pathway with the pleiotropic PPARgamma coactivator (PGC) from Tox21 10K library - cell viability counter screen (AID 1224840; active = well fitted cell-killing curve with a large enough effect in the repeat runs, not every such curve was filed as active; also: nearly all actives have a fitted effect of over 40% in size). In a few lines:
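Compounds in DMSO, alongside positive and negative controls, were pinned onto PGC/ERR cells (2,000 per well). Exposure lasted 17.5 hours at 37 C, followed by a 30-minute CellTiter-Fluor incubation and fluorescence reading.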

The nature of test [8]: qHTS assay to identify small molecule antagonists of the estrogen related receptor signaling pathway with the pleiotropic PPARgamma coactivator (PGC) from Tox21 10K library (AID 1224841; call rule not given here; also: series mostly up to about 92 µM; actives are mostly falling curves and most rising ones were filed inactive; nearly all actives have a fitted effect of over 50% in size). In a few lines:
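Compound exposure ran 18 hours at 37 C in PGC/ERR cells (2,000/well) that had first rested 6 hours in a 37 C/5% CO2 incubator. Luciferase activity was then detected with One-Glo after a 30-minute room-temperature step.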

Test [9] in a line: qHTS assay to identify small molecule agonists of the estrogen related receptor signaling pathway with the pleiotropic PPARgamma coactivator (PGC) from Tox21 10K library (AID 1224842). Also: nearly all actives have a fitted effect of over 15% in size. In a few lines: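 PGC/ERR reporter cell line, 2,000 cells per well, incubated 6 h at 37 C before 23 nL compound in DMSO was added. After 18 h at 37 C, One-Glo luminescence read following 30 min at room temperature.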

The target in test [10] is Thyrotropin receptor (Homo sapiens) (UniProt P16473). Nature of the test: qHTS assay to identify small molecule agonists of the thyroid stimulating hormone receptor (TSHR) signaling pathway (AID 1224843; calls by dose curve; also: nearly all actives have a fitted effect of over 45% in size). The essentials:
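TSHR-HEK293 cells in agonist mode, 30 min room-temperature step, then cAMP measured by competitive HTRF (cAMP-d2 with anti-cAMP cryptate) after 1 h at room temperature. Tested at 15 concentrations in triplicate.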

Records with an inconclusive call do not appear. The source made the active and inactive calls. Unless noted, calls follow the shape of the dose curve; as a rule, active = well fitted curve in the direction sought with a large enough effect in the repeat runs; inconclusive = weak or mixed curves; inactive = no such curve, though single readings can be large; an effect the other way counts as inactive or inconclusive.

The values below come from PubChem BioAssay (Tox21).

Chain of Nuclear receptor subfamily 1 group I member 3 (Homo sapiens) (Q14994 whole entry, looked up): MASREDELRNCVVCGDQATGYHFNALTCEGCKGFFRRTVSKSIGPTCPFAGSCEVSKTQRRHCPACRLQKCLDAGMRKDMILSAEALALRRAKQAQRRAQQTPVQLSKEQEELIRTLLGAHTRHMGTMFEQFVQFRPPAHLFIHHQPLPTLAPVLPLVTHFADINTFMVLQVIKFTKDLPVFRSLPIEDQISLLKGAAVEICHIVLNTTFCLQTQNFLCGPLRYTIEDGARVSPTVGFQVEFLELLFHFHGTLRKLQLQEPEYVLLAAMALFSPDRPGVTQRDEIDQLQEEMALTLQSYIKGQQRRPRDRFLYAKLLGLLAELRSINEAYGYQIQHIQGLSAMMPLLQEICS
Chain of Luciferin 4-monooxygenase (Photinus pyralis) (P08659 whole entry, looked up): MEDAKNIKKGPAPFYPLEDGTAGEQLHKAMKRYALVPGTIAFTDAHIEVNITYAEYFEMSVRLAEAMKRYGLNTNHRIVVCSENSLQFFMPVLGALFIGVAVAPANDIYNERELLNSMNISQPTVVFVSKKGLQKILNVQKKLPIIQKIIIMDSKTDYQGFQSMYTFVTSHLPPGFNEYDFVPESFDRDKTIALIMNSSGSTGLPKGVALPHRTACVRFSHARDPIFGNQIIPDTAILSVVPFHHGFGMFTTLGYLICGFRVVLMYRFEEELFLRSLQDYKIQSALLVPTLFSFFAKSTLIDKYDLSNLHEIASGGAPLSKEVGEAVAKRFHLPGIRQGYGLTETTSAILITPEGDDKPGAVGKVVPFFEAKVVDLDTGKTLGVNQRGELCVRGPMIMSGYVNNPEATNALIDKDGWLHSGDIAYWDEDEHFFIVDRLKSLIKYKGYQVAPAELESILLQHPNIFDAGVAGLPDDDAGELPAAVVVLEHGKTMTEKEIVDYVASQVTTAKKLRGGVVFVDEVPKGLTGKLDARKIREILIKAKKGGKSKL
Chain of Thyrotropin receptor (Homo sapiens) (P16473 whole entry, looked up): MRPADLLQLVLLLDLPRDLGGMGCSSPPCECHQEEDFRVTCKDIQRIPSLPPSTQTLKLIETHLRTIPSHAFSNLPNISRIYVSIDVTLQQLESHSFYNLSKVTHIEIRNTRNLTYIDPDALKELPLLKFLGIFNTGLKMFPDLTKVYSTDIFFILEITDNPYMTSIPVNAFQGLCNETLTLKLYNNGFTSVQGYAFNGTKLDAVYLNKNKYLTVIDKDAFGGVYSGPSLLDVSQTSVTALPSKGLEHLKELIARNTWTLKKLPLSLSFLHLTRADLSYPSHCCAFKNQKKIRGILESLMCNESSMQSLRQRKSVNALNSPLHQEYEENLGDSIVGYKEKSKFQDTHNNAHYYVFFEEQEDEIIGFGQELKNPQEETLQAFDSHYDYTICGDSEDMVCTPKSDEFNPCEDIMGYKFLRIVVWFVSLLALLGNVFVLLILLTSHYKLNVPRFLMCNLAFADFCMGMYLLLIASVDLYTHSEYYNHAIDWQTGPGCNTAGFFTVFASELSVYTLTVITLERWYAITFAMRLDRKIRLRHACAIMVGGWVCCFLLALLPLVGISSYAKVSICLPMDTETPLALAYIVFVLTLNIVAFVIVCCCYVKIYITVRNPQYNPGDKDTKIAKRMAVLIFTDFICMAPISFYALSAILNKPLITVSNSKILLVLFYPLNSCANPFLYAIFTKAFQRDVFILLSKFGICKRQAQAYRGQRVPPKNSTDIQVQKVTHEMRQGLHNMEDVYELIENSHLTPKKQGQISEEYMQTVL

With `O=C/C=C/c1ccco1`, the Potency result in [1], in test [2], in [3], in test [4], in test [5] and in test [6] was “inactive” throughout. Besides, in [7], the Potency entry was “inactive”.

Turning to `COc1cccc(C=O)c1`, the Potency entry in test [1], in test [2], in test [3], in test [4], in test [5] and in test [6] was “inactive” in each case. Further, the Potency entry in [7], in test [8], in test [9] and in test [10] was “inactive” in each case.

In the case of `CC(C)NCC(O)c1ccc([N+](=O)[O-])cc1` (configuration not stated), the Potency result in test [1], in [2], in test [3], in test [4], in test [5] and in test [6] was “inactive” in each case. Further, in test [7], the Potency entry is “inactive”.

As to `O=C(O)c1c(Cl)ccc2cc(Cl)cnc12`, the Potency result in [1], in [2], in test [3], in [4], in test [5] and in [6] was “inactive” each time. Also, the Potency result in test [7] and in test [10] was “inactive” in each case.

In the case of `NNC(N)=O`, the Potency result in test [1], in [2], in test [3], in test [4], in test [5] and in test [6] was “inactive” throughout. The Potency result in test [7] and in test [10] was “inactive” in each case.

`Oc1ccc(Cc2ccc(O)cc2)cc1`: the Potency result in test [1], in [3], in test [4], in [5], in [7] and in test [8] was “inactive” each time. Also, the Potency result in test [9] and in [10] was “inactive” each time. Moreover, the figures for the Potency in [2] and in test [6] were 40.2 µM (active) and 54.9 µM (active), respectively.

For `CCOC(=O)Nc1cccc(OC(=O)Nc2ccccc2)c1`, the Potency entry in test [1], in test [3], in test [4], in test [5] and in test [7] was “inactive” throughout. Besides, the Potency is 31.7 µM (active) in [2] and 30.6 µM (active) in [6].

Regarding `[O-][Br+2]([O-])O`, the Potency result in test [1], in [2], in [3], in [4], in [5] and in [7] was “inactive” each time.

`Cl/C=C/CCl`: the Potency result in test [1], in test [2], in test [3], in test [4], in test [5] and in test [8] was “inactive” each time. In addition, the Potency entry in test [9] and in test [10] was “inactive” throughout.

In the case of `CC1=C2[C@H]3OC(=O)[C@@H](C)[C@@H]3CC[C@@]2(C)C=CC1=O`, the Potency entry in [1], in test [2], in test [3], in test [4], in test [5] and in test [8] was “inactive” throughout. In addition, the Potency entry in test [9] is “inactive”.

Take `CCCC(C)(COC(N)=O)COC(N)=O`: the Potency entry in test [1], in [2], in test [3], in [4], in test [5] and in test [6] was “inactive” in each case. Moreover, the Potency result in test [8], in [9] and in test [10] was “inactive” throughout.

As for `CN(CCO)CCO`, the Potency entry in test [1], in [2], in test [3], in test [4], in test [5] and in test [7] was “inactive” in each case. Besides, the Potency result in test [10] is “inactive”.

For `c1cncc([C@@H]2CCCCN2)c1`, the Potency result in test [1], in [2], in test [3], in [4], in test [5] and in [7] was “inactive” each time.

As for `COc1ccc(C=O)cc1O`, the Potency entry in test [1], in test [2], in test [3], in test [4], in test [5] and in test [9] was “inactive” throughout. Further, the Potency entry in test [10] is “inactive”.

Consider `CS(=O)(=O)Cl`, for which the Potency result in test [1], in [2], in test [3], in test [4], in test [5] and in test [7] was “inactive” in each case. Moreover, the Potency result in [10] is “inactive”.

For the compound `CCNc1nc(NCC)nc(SC)n1`, the Potency entry in test [1], in test [2], in [3], in [4], in test [5] and in test [7] was “inactive” each time. The Potency result in [10] is “inactive”.

Consider `O=C(NC(=O)c1c(F)cccc1F)Nc1cc(Cl)c(F)c(Cl)c1F`, for which the Potency entry in test [1], in [2], in test [3], in test [4], in test [5] and in test [6] was “inactive” in each case. Moreover, the Potency result in test [7] and in test [10] was “inactive” in each case.

For `C=CC=O`, the Potency result in test [1], in test [2], in test [3], in test [4], in test [5] and in [6] was “inactive” throughout. In addition, the Potency result in test [7] and in [10] was “inactive” throughout.

`CCCCCCCC(=O)Cl`: the Potency entry in test [1], in test [2], in [3], in test [4], in [5] and in [6] was “inactive” each time. Further, the Potency entry in test [7] and in [10] was “inactive” each time.

With `CC#Cc1cc(C)nc(Nc2ccccc2)n1`, the Potency result in test [1], in test [3], in [4], in test [5], in [7] and in test [10] was “inactive” in each case. In addition, the figures for the Potency in test [2] and in [6] were 39.9 µM (active) and 30.6 µM (active), respectively.

With `CCCOc1nn(C(=O)NS(=O)(=O)c2ccccc2C(=O)OC)c(=O)n1C`, the Potency entry in test [1], in test [2], in test [3], in [4], in test [5] and in test [6] was “inactive” throughout. Besides, the Potency result in test [10] is “inactive”.

Take `Nc1c(Cl)c(F)nc(OCC(=O)O)c1Cl`: the Potency result in [1], in [2], in test [3], in test [4], in test [5] and in test [7] was “inactive” throughout. Besides, the Potency entry in [8], in test [9] and in test [10] was “inactive” each time.

On to `N=C(N)[Se]`, for which the Potency entry in [1], in [2], in test [3], in [4], in [5] and in test [6] was “inactive” throughout. Further, the Potency result in test [7] and in test [10] was “inactive” throughout.

With `O=C1CC(=O)NC(=O)N1`, the Potency result in [1], in [2], in test [3], in test [4], in test [5] and in test [7] was “inactive” in each case.

With `O=CCCl`, the Potency entry in test [1], in test [2], in test [3], in test [4], in test [5] and in [6] was “inactive” throughout. Further, the Potency entry in [7] and in test [10] was “inactive” throughout.

In the case of `CCC(C)(C#N)N=NC(C)(C#N)CC` (configuration not stated), the Potency result in [1], in test [2], in test [3], in test [4], in test [5] and in test [8] was “inactive” throughout. The Potency result in test [9] was “inactive”.

For `CC(C)(C)C(=O)C(Cl)Cl`, the Potency result in test [1], in test [2], in test [3], in [4], in [5] and in test [7] was “inactive” throughout. Moreover, in test [10], the Potency entry was “inactive”.

In the case of `CCCCCCC1CCOC1=O` (configuration not stated), the Potency result in [1], in [2], in [3], in test [4], in test [5] and in [7] was “inactive” each time. Moreover, the Potency result in test [8], in test [9] and in test [10] was “inactive” each time.

In the case of `Cc1ccc(Cl)c(O)c1`, the Potency entry in test [1], in test [2], in test [3], in test [4], in [5] and in [6] was “inactive” in each case. The Potency entry in test [8] and in [9] was “inactive” each time.
